# In the library only some 8% were active in any assay of this set; here they are far more common.
# MCF10A rerep = A quantitative high throughput screen for small molecules that induce DNA re-replication in MCF 10a normal breast cells; MCF 10A DNA re-replication, Hoechst nuclear intensity, 48 h; Potency, µM (doses to about 46.1 µM), inactives show top-dose activity, positive = re-replication, hits mostly activators; AID 624296, 2012; 2.9% of 350,000 active; note: % of control where 0% means no effect; nearly all actives have a fitted effect of over 50% in size
# KB-3-1 tox = qHTS assay for MDR1-selective chemotherapeutics: Primary screen using the parental adenocarcinoma cell KB-3-1; KB-3-1 viability, CellTiter-Glo ATP luminescence, 72 h; Potency, µM (series often up to 46.1 µM), most hits filed as cytotoxic; 1.4% of 400,000 active; AID 1347075, 2019; note: % is set by controls: 0 for no effect and ±100 for the full control effect; nearly all actives have a fitted effect of over 60% in size
#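 Using CellTiter-Glo luminescence, growth of non-resistant KB-3-1 adenocarcinoma cells is assessed 72 h after pin-tool compound addition at 37 °C. Normalized responses across the concentration series yield fitted curves.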
# HT1080NT lethal = qHTS for induction of synthetic lethality in tumor cells producing 2HG: qHTS for the HT-1080-NT fibrosarcoma cell line; HT-1080-NT fibrosarcoma viability, CellTiter-Glo ATP luminescence, 48 h; Potency, µM (titrated, usually from 46.1 µM), for inactives: at the highest dose activity, negative = less viability, most hits filed as cytotoxic; 1.6% of 360,000 active; AID 686970, 2013;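 note: NT is the 2HG producing partner of a matched IDH1 knockdown line; 0% = DMSO-treated cells and -100% = media-only wells without cells; nearly all actives have a fitted effect of over 55% in size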
#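 Read-out is CellTiter-Glo luminescence after 10 minutes at room temperature, following 48 hours' compound treatment of HT-1080-NT cells (750 cells/well, RPMI, 5% FBS, 37 degrees C).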
# KB-V1 MDR tox = qHTS assay for MDR1-selective chemotherapeutics: Primary screen using the drug-selected MDR subline cells KB-V1 | KB-V1 MDR cells viability, CellTiter-Glo, 72 h | Potency, µM (highest dose often 46.1 µM), actives largely listed as cytotoxic | 3.4% of 400,000 active | AID 1347076, 2019; note: % is set by controls: 0 for no effect and ±100 for the full control effect; nearly all actives have a fitted effect of over 60% in size
#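 KB-V1, DMEM (no phenol red) + 10% FBS; cpd pin-transferred, titration series; 72 h, 37 degrees C; CellTiter-Glo, luminescence. Data normalized, curve-fit.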
# SW480 rerep = A quantitative high throughput screen for small molecules that induce DNA re-replication in SW480 colon adenocarcinoma cells; AID 624297, 2012; 1.8% of 340,000 active; Potency, µM (titrated, usually from 46.1 µM), for the others: at the top dose re-replication activation, hits mostly activators; SW480 DNA re-replication, Hoechst DNA content imaging, 48 h; note: % of control where 0% means no effect; nearly all actives have a fitted effect of over 55% in size
#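 Readout is total intensity of Hoechst-stained nuclei, excited at 405 nm and collected at 500-530 nm. Compound treatment lasted 48 hr at 37 C in 5% CO2 before staining.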
# HT1080 IDH1KD tx = qHTS for induction of synthetic lethality in tumor cells producing 2HG: qHTS for the HT-1080-IDH1KD cell line | HT-1080 IDH1 knockdown viability, ATP luminescence, 48 h | Potency, µM (doses to about 46.1 µM), without a hit: at the top dose activity, negative = toxicity, hits mostly cytotoxic | 2% of 360,000 active | AID 686971, 2013;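 note: 0% = DMSO wells and -100% = cell-free medium wells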
#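 Cytotoxicity counter-line: IDH1KD HT-1080, 48 h, CellTiter-Glo. Curves classed by r2, magnitude and activity.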
# An asterisk follows results filed as active; i = inactive; ? = inconclusive; / = no result shown. Calls come from the whole dose curve; as a rule, active = well fitted curve in the direction sought with a large enough effect; inconclusive = small, poorly fitted or top-dose-only effect, or another doubt; inactive = no such curve, though single readings can be large; an effect the other way counts as inactive or inconclusive. Potency is the fitted concentration of half-maximal effect.
SMILES,MCF10A rerep,KB-3-1 tox,HT1080NT lethal,KB-V1 MDR tox,SW480 rerep,HT1080 IDH1KD tx
CCC(=O)N1CCc2cc(Br)cc(S(=O)(=O)CCC(=O)NCc3cccc(OC)c3)c21,/,i,/,i,/,/
CCOc1ccccc1N1C(=O)CC(Sc2n[nH]c(-c3ccccc3)n2)C1=O (stereo not given),15µM*,i,26%,i,?,?
COc1ccc(C(CNC(=O)c2cccc(NC(=O)c3cccs3)c2)N2CCCC2)cc1 (stereo not given),4%,i,-5%,21µM*,-5%,-9%
COC(=O)C1=NNC2(C)C(=O)N(c3ccc(C)cc3)C(=O)C12 (stereo not given),1%,i,-2%,i,-3%,0%
CCOc1cccc2sc(N(CCCN(C)C)C(=O)c3ccc(S(=O)(=O)N(CC)Cc4ccccc4)cc3)nc12,?,?,?,10µM*,25%,23µM*
COc1ccc(C2CC(c3ccccc3)=NN2c2ccc(Cl)c(C(=O)O)c2)cc1 (stereo not given),8.2µM*,i,-11%,?,?,-24%
Cc1oc(-c2ccc(-c3ccccc3)cc2)nc1CN(C)C1CCOC1 (stereo not given),?,?,?,?,16µM*,?
Cc1ccc(-c2cc3nc(-c4ccccc4)cc(N4CCC5(CC4)OCCO5)n3n2)cc1,?,i,-3%,i,18µM*,8%
CC1CCN(S(=O)(=O)c2cc(C(=O)NCCc3ccccc3)n(C)c2)CC1,/,i,/,i,/,/
O=C(c1ccccc1C(=O)N1CCN(c2ccccc2)CC1)N1CCN(c2ccccc2)CC1,1%,i,18%,i,-8%,3%
Cc1cccc(N2C(=O)c3cccc4c(N)ccc(c34)C2=O)c1,?,i,-3%,i,8.2µM*,-3%
CCOc1ccc(S(=O)(=O)NCCc2c(C)[nH]c3c(Cl)cccc23)cc1C,/,i,/,i,/,/
NC(=O)c1ccccc1NC(=S)NC(=O)CCc1ccccc1,5.8µM*,i,3.3µM*,i,3.3µM*,3.3µM*
COc1ccccc1N(C)S(=O)(=O)c1ccc(C(=O)NCC(C)C)cc1,2%,i,5%,23µM*,-5%,4%
Cc1ccc(NS(=O)(=O)c2ccc(C3CCCCC3)cc2)cc1,23µM*,?,-24%,21µM*,-4%,-25%
COc1ccc(C(=O)COC(=O)C(CCSC)NS(=O)(=O)c2ccc(Cl)cc2)cc1 (stereo not given),8%,i,-1%,23µM*,-79%,2%
COc1ccc(C(C#N)N2CCC(c3ccccc3)=N2)cc1 (stereo not given),?,i,20%,i,23%,18%
COc1ccc(C)cc1Nc1nc(N)c2cc(OC)c(OC)cc2n1,?,i,?,?,?,18µM*
O=C(CSc1nnc(-c2ccccc2Cl)n1Cc1ccco1)Nc1ccc2c(c1)OCCO2,5%,i,-5%,i,15%,-4%
COc1ccc(/C=C2\SC(=S)N(CCC(=O)N3CCOCC3)C2=O)cc1,10%,i,4%,i,-2%,15%
O=C(NC1CCCCC1)c1ccc(S(=O)(=O)NCc2ccco2)cc1,3%,i,7%,15µM*,-10%,7%
CN(C)CCNc1nc2sc3c(c2c(=O)n1CCc1ccccc1)CCCCC3,?,i,-24%,21µM*,18µM*,?
C[C@@]12C(=O)Nc3cc(F)ccc3C(=O)N1[C@H]1c3ccccc3OC[C@@H]1[C@@H]2c1ccccc1,29%,i,-24%,i,2%,?
O=C(Nc1ccc(F)c(Cl)c1)C1CCN(C(=O)c2ccc(F)cc2)CC1,/,i,/,i,/,/
CCC(=O)N1CCc2cc(S(=O)(=O)NC(CC(C)C)C(=O)NCc3ccc(F)cc3)ccc21 (stereo not given),/,i,/,i,/,/
SMILES,MCF10A rerep,KB-3-1 tox,HT1080NT lethal,KB-V1 MDR tox,SW480 rerep,HT1080 IDH1KD tx
COc1cc(-c2c(C#N)c(N)nc3c2c(C)nn3-c2ccc(C)c(C)c2)cc(OC)c1OC,?,?,?,i,27%,11µM*
COCCCNC(=O)c1sc2ncn(CC(=O)Nc3ccc(C)c(Cl)c3)c(=O)c2c1C,-27%,i,-4%,i,3%,-22%
Oc1nc(Nc2cccc(Cl)c2)sc1/C=C1\C=Nc2ccccc21,7.3µM*,?,?,?,?,?
CN1/C(=C\C(=O)c2cccs2)Sc2ccccc21,18µM*,i,?,?,15µM*,?
COc1ccc(Nc2nc(C)nc3c2oc2ccccc23)c(OC)c1,15µM*,i,18µM*,i,?,29µM*
Cc1ccc(C)c(C(=O)N(Cc2nc(-c3ccc(Cl)cc3)no2)C(C)C)c1,23µM*,i,0%,i,2%,-18%
CCOc1cccc(/C=N/Nc2ccc(S(=O)(=O)N(CC)CC)cn2)c1O,5.2µM*,i,?,?,?,2.6µM*
COc1ccc(-n2nc3cc(C)c(NC(=O)c4ccc(-c5ccc(Br)cc5)o4)cc3n2)cc1,/,i,/,i,/,/
CCc1ccc(-c2cc3c(N4CCN(c5ccccc5)CC4)nccn3n2)cc1,/,i,/,i,/,/
COC(=O)[C@@H]1CCCN1Cc1c(C(=O)N2CCOCC2)nc2c(C)cccn12,0%,i,-2%,i,-1%,5%
Cc1ccc(-c2nnc(N3CCN(C(=O)COc4cccc(C)c4)CC3)c3ccccc23)cc1,6%,?,-1%,?,-14%,-20%
CCCS(=O)(=O)N1CCCC(C(=O)NCCCOC)C1 (stereo not given),/,i,/,i,/,/
CCOC(=O)c1nn(-c2cccc(Cl)c2)c2nc(Nc3ccccc3)cc(=O)n12,?,i,19%,i,-3%,13%
CCCOc1cccc(-c2nnc(NC(=O)c3ccco3)s2)c1,8.2µM*,?,-5%,?,8%,0%
CCn1cc(C(=O)NCc2ccc(C)cc2)c(=O)c2cc(S(=O)(=O)N3CCC(C)CC3)ccc21,/,i,/,i,/,/
C=CCn1c(COc2cccc(C)c2)nnc1SCC(=O)NC(=O)NCc1ccco1,18µM*,i,9%,i,-1%,17%
N=C1/C(=C/c2cccn2Cc2ccc(F)cc2)C(=O)N=C2SC=CN12,4.6µM*,i,-2%,i,6%,1%

# High-throughput results as filed in PubChem.
